Compound activity (PubChem)
HEK293 cAMP ctrl: counter-screen for TSHR agonists: cAMP increase in parental HEK293; parental HEK293 CNG cAMP sensor, membrane potential fluorescence; AID 938; Potency, µM (top dose mostly 57.1 µM), actives largely listed as activators; 73,000 tested, 2.5% active; further: nearly all actives have a fitted effect of over 55% in size
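Parental HEK 293 cells stably expressing a modified CNG channel (no TSHR) report cAMP rise as membrane depolarization. Membrane potential dye with 100 uM RO 20-1724 was loaded for 60 min at room temperature, then compound added for 30 min; fluorescence read at 590 nm.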
Hsp90 Hop PPI: changes Hsp90-Hop TPR2A binding signal, up or down; 71,000 tested, 0.44% active; AID 595; Potency, µM (highest dose often 57 µM); AlphaScreen TPR2A-His6 binding biotin-Hsp90 C-terminal peptide; active means well fitted curve in either direction with a large enough effect; inconclusive means small, poorly fitted or top-dose-only effect, or another doubt
BRCT inh red: disrupts BRCA1 BRCT binding to phosphoprotein, red fluorophore readout. P38398. BRCT-phosphopeptide binding, red fluorescence polarization. Potency, µM (highest dose often 76.9 µM), most hits filed as inhibitors. 75,000 tested, 0.03% active
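Rhodamine-labelled pBACH1 10-mer (100 nM) bound to BRCT domain (100 nM) at pH 7.3; compounds incubated 12 min room temperature, polarization read. Free peptide defines full inhibition; unlabelled decapeptide titrated as control.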
BRCT PPI green: BRCA1 BRCT-phosphoprotein interaction inhibition | Potency, µM (series often up to 76.9 µM), usual class: inhibitors | 75,000 tested, 0.05% active | BRCA1 BRCT-phosphopeptide binding, green fluorescence polarization
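Fluorescence polarization: His-tagged BRCT (~35 kDa BRCA1 C-terminus, 250 nM) bound to 100 nM fluorescein-labeled phosphorylated 10-aa BACH1 peptide, pH 7.3 phosphate buffer with DTT and Tween 20. Compounds incubated 12 min at room temperature; inhibition read as lowered polarization.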
YjeE inh: YjeE (TsaE) inhibition, E. coli; 71,000 tested, 0.05% active; Potency, µM; P0AF67; purified YjeE enzyme, qHTS inhibition assay
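Purified YjeE (10 uM) with BODIPY Texas Red-labeled ADP probe (2 uM); compounds pin-transferred, 15 min at room temperature. Binding inhibition read as decreased fluorescence polarization; ADP titration as control.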
TSHR ag: activates the human thyroid stimulating hormone receptor; Potency, µM (top dose mostly 57.1 µM), actives largely listed as activators; 73,000 tested, 0.48% active; AID 926; HEK293-CNG-TSHR cells (CNG channel as cAMP sensor), membrane potential dye, cAMP; active means well fitted activation curve with a large enough effect in the main read-out, with a control signal flat, not every such curve was filed as active; inconclusive means small, poorly fitted or top-dose-only effect, or a change in a side signal; inactive means no such curve, though single readings can be large or run the other way; reference of the percent scale not stated here;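 further: the control signal comes from parental cells without the receptor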
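HEK 293 cells stably expressing TSHR and a cAMP-gated CNG channel; parental CNG-only cells as counterscreen. Cells preloaded 60 min with membrane potential dye plus 100 uM RO 20-1724, then compound 30 min; fluorescence read at 590 nm.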
Hits are given with their value; n = inactive; u = inconclusive; x = not tested or not shown; ! = repeats disagree; [ ] = dose if it differs, or a comment. Shown are actives, neighbours in structure and some others; about 3.3% of the full set was active somewhere. Unless noted, the call rests on the fitted dose curve; in most records, active means well fitted curve in the direction sought with a large enough effect; inconclusive means small, poorly fitted or top-dose-only effect, or another doubt; inactive means no such curve, though single readings can be large; an effect the other way counts as inactive or inconclusive.

SMILES	HEK293 cAMP ctrl	Hsp90 Hop PPI	BRCT inh red	BRCT PPI green	YjeE inh	TSHR ag
CC(=O)Oc1ccc(/C=C\C(=O)C[C@@H]2O[C@@H](Oc3cc(OC(C)=O)c4c(c3)O[C@@H](c3ccc(OC(C)=O)cc3)CC4=O)[C@H](OC(C)=O)[C@H](OC(C)=O)[C@@H]2OC(C)=O)cc1	n	n	x	x	n	n
COc1cccc(-c2noc(C3CCCN(C(=O)Cc4ccccc4)C3)n2)c1 (configuration not stated)	u	n	n	n	n	u
O=C(CN(Cc1ccco1)C(=O)CNS(=O)(=O)c1ccccc1)NCc1ccccc1	n	n	n	n	n	20µM
COc1ccccc1NC(=O)CSc1nnc(Cc2cccn2C)n1CCc1ccccc1	20µM	n	n	n	n	u
O=C(/C=C/c1ccc(O)c(O)c1)OCCc1ccccc1	x	x	n	n	x	x
COC(=O)[C@@H]1C[C@H]1[C@@H](NC(=O)OCc1ccccc1)c1ccccc1	u	n	x	x	n	u
CO[C@H]1COC(=O)[C@@H](C)COC(=O)[C@H](C)NC(=O)C/C=C\[C@H]1C	n[11.4 µM]	x	n[15.4 µM]	n[15.4 µM]	x	n[11.4 µM]
C[C@H]1[C@H](O)[C@@H](C)C=CC=CC=CC=CC=CC=CC=C[C@H](O[C@@H]2O[C@@H](C)[C@H](O)[C@@H](N)[C@@H]2O)C[C@@H]2O[C@](O)(C[C@@H](O)C[C@@H](O)[C@@H](O)CC[C@@H](O)C[C@@H](O)CC(=O)O[C@H]1C)C[C@H](O)[C@H]2C(=O)O	n[11.4 µM]	n[11 µM]	n[15.4 µM]	n[15.4 µM]	n	n[11.4 µM]
O=c1c(CCc2ccccc2)nc2cnc(Nc3ccccc3)nc2n1Cc1cccs1	1.26µM	n	n	n	n	u
O=C(CCN1CCN(c2ccccc2F)CC1)Nc1ccccc1F	n	n	n	n	n	n
COc1ccccc1-n1c(SCC(=O)NC(C)(C)C)nc(O)cc1=O	n	n	n	n	n	n
O=c1c2ccccc2nnn1CSc1nc2cc(Cl)ccc2c(=O)n1Cc1ccco1	2µM	n	n	n	n	u
CC(=O)NC(CCS(C)(=O)=O)C(=O)Nc1cccc(C)c1 (configuration not stated)	3.16µM	n	n	n	n	u
CC(=O)c1cc(-c2ccccc2)n(CC(=O)NCc2cccs2)c1C	16µM	n	n	n	n	u
[C-]#[N+]/C(C#N)=C\c1cc(C(C)(C)C)c(O)c(C(C)(C)C)c1	2.5µM	x	n	n	x	u
CCCCn1c(SCC(=O)Nc2nnc(C(C)C)s2)nc2c1c(=O)n(C)c(=O)n2C	1.6µM	n	n	n	n	u
CN(C)c1ncc2nc(CCc3ccccc3)c(=O)n(Cc3cccs3)c2n1	u	25.1µM	n	n	n	u
O=C(NCc1ccc2c(c1)OCO2)c1ccc2snnc2c1	7.94µM	n	n	n	n	u
COc1cccc(Nc2ncc3nc(CCc4ccccc4)c(=O)n(Cc4cccs4)c3n2)c1	u	n	n	n	n	u
O=C(Nc1cc(C(F)(F)F)ccc1N1CCOCC1)C1Cc2ccccc2CN1C(=O)c1ccco1 (configuration not stated)	1.3µM	n	n	n	n	u
CC1CCCCN1c1nc(-c2ccncc2)nc2ccccc12 (configuration not stated)	25.1µM	n	n	n	n	u
COC(=O)c1ccccc1NC(=O)c1ccc(F)cc1	u	n	n	n	n	u
O=C1c2ccccc2C(=O)N1CCCCN(C(=O)c1ccco1)c1ccc(Cl)cc1	25µM	n	n	n	n	u
CC1CCC2(OC1)OC1CC3C4CCC5CC(O)CCC5(C)C4=CCC3(C)C1C2C (configuration not stated)	x	x	n	n[3.08 µM]	x	x
O=C(CSc1nnc(COc2ccccc2)n1Cc1ccco1)c1ccc(F)cc1	16µM	n	n	n	n	u
SMILES	HEK293 cAMP ctrl	Hsp90 Hop PPI	BRCT inh red	BRCT PPI green	YjeE inh	TSHR ag
CC(C)c1ccc(/C(C(=O)O)=C(\O)C(=O)O)cc1	n[11.4 µM]	n[11 µM]	n[15.4 µM]	n[15.4 µM]	n	n[11.4 µM]
O=C(c1cccc(F)c1)N1CCC2(CC1)CCN(c1ccncc1)CC2	4µM	n	n	n	n	u
Cc1cc(NC(=O)c2ccccc2Oc2ccccc2)no1	u	n	n	n	n	u
OC[C@@H]1O[C@@H](n2cnc3c(NC4CCCC4)ncnc32)[C@@H](O)[C@H]1O	u	n	n	n	n	u
CCOC(=O)c1sc(NC(=O)CSc2nnc(C)s2)c(C(=O)OCC)c1C	13µM	n	n	n	n	u
O=C(NCc1ccco1)C(c1ccccc1)N(CC1CCCO1)C(=O)Cn1nnc2ccccc21 (configuration not stated)	n	n	n	n	n	n
O=C(c1cn(-c2ccccc2)nc1-c1ccccc1)N1CCOCC1	n	n	n	n	n	n
CN(C)S(=O)(=O)c1cc(C(=O)NCCCn2ccc3ccccc32)ccc1Cl	25µM	n	n	n	n	u
CCc1c2c(nc3ccc(OC)cc13)COC2	n	n	n	n	n	n
CCCCNc1nc(C)nc2c1nc(-c1ccccc1)n2CC1CCN(C)CC1	n	n	n	n	n	n
COc1cc(-c2noc(-c3cccs3)n2)cc(OC)c1OC	n	n	n	n	n	n
CCOC(=O)N1CCC(n2c(SCC(=O)NCc3ccccc3)nc3ccccc3c2=O)CC1	n	n	n	n	n	x
COc1cc(C2N(c3ccccc3)CCN2c2ccccc2)cc(OC)c1OC	n	n	n	n	n	3.2µM
O=C(NCCc1ccc2c(c1)OCO2)C1CCN(S(=O)(=O)c2ccc(Cl)cc2)CC1	13µM	n	n	n	n	u
Cc1ccc(-c2nnc(CSc3nnc(COc4ccccc4)n3-c3ccc(C)cc3)o2)cc1	25.1µM	n	n	n	n	u
O=C(c1cccc(F)c1)N1CCC2(CCCN(c3cccc(-c4ccccc4)c3)C2)CC1	1.3µM	n	n	n	n	u
CN1Cc2cc(C(=O)c3cc(Cl)cc(CSc4ncccn4)c3O)cnc2NC1=O	n	n	n	n	n	15.8µM
O=C(O)C1=CC(=C(c2ccc(O)c(C(=O)O)c2)c2ccc(O)c(C(=O)O)c2)C=CC1=O	n	u	n	16µM	n	x
O=C1CCC(=O)N1CN(C(=O)c1ccco1)c1ccccc1	n	n	n	n	n	n
COc1cccc(NC(=O)CCN2CCN(c3ccccc3F)CC2)c1	25µM	x	n	n	x	u
Cc1cnc(CNc2ncncc2-c2ccccc2C(F)(F)F)cn1	n	n	n	n	n	n
Cc1ccccc1CS(=O)(=O)Cc1ccc(C(=O)NCCCN2CCCC2=O)o1	4µM	n	n	n	n	u
COC(=O)[C@@]1(Cc2ccccc2)[C@H]2c3cc(C(=O)N4CCCC4)n(Cc4ccc(C(F)(F)F)nc4)c3C[C@H]2CN1C(=O)c1ccccc1	1.6µM	n	n	n	n	u
O=C(O)c1ccc(Cl)c(S(=O)(=O)Nc2ccccc2)c1	n	x	n	n	x	n
COc1cc(C)cc(OC)c1/C=C\C(=O)O	n[11.4 µM]	n[11 µM]	n[15.4 µM]	n[15.4 µM]	n	n[11.4 µM]
CCOC(=O)N1CCC(n2c(SCC(=O)NCCC3=CCCCC3)nc3ccccc3c2=O)CC1	6.31µM	n	n	n	n	u
